# Measured values published in PubChem BioAssay AID720526 (National Center for Advancing Translational Sciences (NCATS), 2013).
# Records with an inconclusive call do not appear. Entries that show only a call come without a potency. Active and inactive are the calls of the source. Calls follow the shape of the dose curve; as a rule, active = well fitted activation curve with a large enough effect; inconclusive = small, poorly fitted or top-dose-only effect; inactive = no such curve, though single readings can be large or run the other way.
# Assay: qHTS Assay for NPC1 Promoter Activators: Hit Validation Using Renila Luciferase Read-Out for NPC1
# Conditions: Huh7 NPC1 promoter-luciferase reporter, luminescence, 24 h; series mostly up to 76.9 µM
# How it was run: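 Huh7 cells stably carrying NPC promoter-luciferase reporter, exposed to compound for 24 h at 37 deg C. Luminescence read 10 min after adding luciferase detection reagent at room temperature.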
# Potency is read from the fitted curve at half-maximal effect.
row,SMILES,Potency
1,Cc1ccc(N(O)C(=O)NCCCCNC(=O)N(O)c2ccc(C)cc2)cc1,inactive
2,O=C(CSc1nnc(Cc2cc(=O)[nH]c(=O)[nH]2)n1-c1ccc(Cl)cc1)NC1CCCC1,inactive
3,COCCSc1ncnc2c1oc1nc3c(cc12)COC(C)(C)C3,inactive
4,Cc1ccc(C#N)c(SCC(=O)Nc2nccs2)n1,inactive
5,O=C(CCCN1C(=O)C(c2ccccc2)Oc2cccnc21)Nc1ccccc1Cl (stereo unspecified),inactive
6,O=C(O)CSc1nnc(-c2ccncc2)n1CCc1ccccc1,inactive
7,O=C(COC(=O)c1ccc(-c2nnc(-c3ccccc3)o2)cc1)c1ccccc1,inactive
8,Nc1ccccc1C(=O)N/N=C1/C2CN3CCN(C2)CC1(Cc1ccccc1)C3,inactive
9,N#CC/C(N)=N/NC(=O)CCCNc1ncc(C(F)(F)F)cc1Cl,inactive
10,Cn1c(CCN2CCN(c3ccccc3)CC2)nc2cc(NC(=O)c3ccco3)ccc21,inactive
11,Cc1ccccc1NC(=O)CSc1ccc(-c2cccnc2)nn1,inactive
12,COC(=O)Nc1nc2ccc(Br)cc2s1,inactive
13,CN(C)C(CNC(=O)CNC(=O)c1ccc2ccccc2c1)c1ccccc1 (stereo unspecified),inactive
14,CC(=O)NC(=S)Nc1ccc2oc(-c3cc(F)c(F)cc3Cl)nc2c1,inactive
15,O=C(CSc1nnc(-c2ccccn2)o1)Nc1ccccc1F,inactive
16,Nc1ccc(C(=O)Nc2ccccc2N)cc1,16.4 µM (active)
17,Cc1ccc(C(=O)c2cn[nH]c2-c2ccccc2O)cc1,inactive
18,Cc1ccc(CNC(=O)Nc2ccc(C)cc2)cc1,inactive
19,O=C(NC1CCCC1)C(c1ccc(F)cc1)N(C(=O)c1csnn1)c1ccccc1 (stereo unspecified),inactive
20,Cc1nc2sc(C(=O)OC(C)C)c(N)c2c(C)c1C,inactive
21,COc1ccc(C(c2nnnn2CCc2ccccc2)N2CCN(C3CCCC3)CC2)cc1 (stereo unspecified),13 µM (active)
